Experimental data from PubChem BioAssay (Tox21).
“And” between values parts separate entries of the source, which are not always exact repeats. Equal entries are not always repeated. Records with an inconclusive call do not appear. Some structures have more than one record in an assay (separate samples or runs), and their calls can disagree. The source made the active and inactive calls. Calls follow the shape of the full dose curve.

Assay: p53 small molecule agonists, cell-based qHTS assay with human liver microsomes: qHTS cell viability counter screen (AID 1963579); also: nearly all actives have a fitted effect of over 45% in size
Conditions: p53RE-bla HCT-116 viability, ATP luminescence, 16 h, HLM; series mostly up to 66 µM; activity change, negative = cytotoxicity: at the top concentration
Description: National Center for Advancing Translational Sciences [NCATS]
Division of Preclinical Innovation [DPI]
U.S. Environmental Protection Agency [EPA]
National Institutes of Environmental Health Sciences [NIEHS]
National Toxicology Program [NTP]
U.S. Food and Drug Administration [FDA]
p53, a tumor suppressor protein, is activated following cellular insult, including DNA damage and other cellular stresses. The activation of p53 regulates cell fate by inducing DNA repair, cell cycle arrest, apoptosis, or cellular senescence. The activation of p53, therefore, is a good indicator of DNA damage and other cellular stresses. […] The activation of the reporter gene under culture conditions can be detected by fluorescence intensity. This cell line was used to screen the Tox21 10K compound library in the condition of presence of human liver microsomes and to identify agonists that activate the p53 signaling pathway after in vitro metabolic activation (Ooka et al., Archive of Toxicology 96:1975-1987, 2022).
Tox21 Assay Protocol Summary:
The p53RE-bla cells were dispensed at 4,000cells/3ul/well in 1536-well black-clear bottom plates. After the assay plates were incubated at 37 C, 5% CO2 incubator for 5 hours, 23 nL of compounds dissolved in DMSO, positive controls or DMSO only was transferred to the assay plate. Following compound addition, 3 uL of human liver microsomes (XenoTech, Kansas City, KS) at final concentration of 0.5 mg/mL and 1uL of B-Nicotinamide adenine dinucleotide 2'-phosphate (NADPH) at final concentration of 0.5 mg/mL were transferred to the assay plate. The plates were incubated at 37 C for 16 hours. 1 uL of LiveBLAzer detection mixture was added to each well and the plates were incubated at room temperature in the dark for 2 h. Fluorescence intensity at 460 and 530 nm emission and 405 nm excitation were measured by an Envision plate reader. For cell viability readout that measures cytotoxicity, 4 ul/well of CellTiter-Glo reagent was added into the assay plates using a Flying Reagent Dispenser. After 30 min incubation at room temperature, the luminescence intensity in the plates was measured using a ViewLux plate reader.
% is scaled to controls: 0 for no effect and ±100 for the full control effect; potency is read from the fitted curve at half-maximal effect.

| Compound | activity change, negative = cytotoxicity | Potency |
| --- | --- | --- |
| CCCCCCCCSCCO | 5.27% (inactive) |  |
| C=C[C@H]1CN2CC[C@H]1C[C@@H]2[C@@H](O)c1ccnc2ccc(OC)cc12 |  | inactive |
| C[N+]1([O-])CCOCC1 | 3.32% (inactive) |  |
| COS(=O)(=O)O | 2.35% (inactive) |  |
| COCc1ccc(COC)cc1 | 6.68% (inactive) |  |
| CC(=O)CC/C=C(\C)CC/C=C(\C)CC/C=C(\C)CCC=C(C)C | -1.89% [at 30.3 µM] (inactive) |  |
| N#CCc1cccc(C(F)(F)F)c1 |  | 40.8 µM (active) |
| CCN(CC#N)c1cccc(C)c1 | 1.25% (inactive) |  |
| NCC1(Cc2noc(=O)[nH]2)CCCCC1 | 5.43% (inactive) |  |
| CCOCCOCC | 6.44% (inactive) |  |
| COc1cccc(OC)c1C(=O)N[C@@H]1C(=O)N2[C@@H]1SC(C)(C)[C@@H]2C(=O)O | -2.89% [at 30.3 µM] (inactive) |  |
| CO[C@@]1(NC(=O)CSC[C@@H](N)C(=O)O)C(=O)N2C(C(=O)O)=C(CSc3nnnn3C)CS[C@@H]21 | -7.59% [at 30.3 µM] (inactive) |  |
| CN1N=C(C(N)=O)CCC1=O | 31.9% [at 30.3 µM] (inactive) |  |
| CCOC(=O)C(C)Oc1ccc(Oc2cnc3cc(Cl)ccc3n2)cc1 (stereo not given) |  | inactive |
| CCCCCCCCCCCCCCCC(=O)NCCO | 8.3% [at 30.3 µM] (inactive) |  |
| CN(C)CCCNCCCN(C)C | -9.39% (inactive) |  |
| O=C(c1ccc2c(c1)C(=O)OC2=O)c1ccc2c(c1)C(=O)OC2=O | 10.5% (inactive) |  |
| CCCCCCCCC1CCC(=O)O1 (stereo not given) | -6.29% (inactive) |  |
| CC(C)(C)C1CCCCC1O (stereo not given) | 5.07% (inactive) |  |
| CCCCCCOC(=O)CC | -7.67% (inactive) |  |

| Compound | activity change, negative = cytotoxicity | Potency |
| --- | --- | --- |
| N[C@@H](CCC(=O)Nc1ccc([N+](=O)[O-])cc1)C(=O)O | 2.13% (inactive) |  |
| O=S(=O)(O)CCCN1CCOCC1 | 0.681% (inactive) |  |
| Cc1cc(C)cc(OCC2CNC(=O)O2)c1 (stereo not given) | 0.21% [at 30.3 µM] (inactive) |  |
| CC1(C)O[C@@H]2C[C@H]3[C@@H]4C[C@H](F)C5=CC(=O)C=C[C@]5(C)[C@@]4(F)[C@@H](O)C[C@]3(C)[C@]2(C(=O)CO)O1 |  | inactive |
| CC(C)(c1cc(Br)c(OCC(Br)CBr)c(Br)c1)c1cc(Br)c(OCC(Br)CBr)c(Br)c1 (stereo not given) | 0.711% [at 30.3 µM] (inactive) |  |
| O=C(O)CN(CCN(CC(=O)O)CC(=O)O)CCN(CC(=O)O)CC(=O)O | -3.04% [at 13.5 µM] (inactive) |  |
| Cc1cc(CCC(=O)OCCOCCOCCOC(=O)CCc2cc(C)c(O)c(C(C)(C)C)c2)cc(C(C)(C)C)c1O | 6.18% (inactive) |  |
| CCc1ccc(C=O)cc1 | 2.96% (inactive) |  |
| O=C1CCCCCCCCCCCCCCCO1 | -25.1% (inactive) |  |
| CC(=O)O[C@H]1C[C@@H]2CC[C@@]1(C)C2(C)C | -4.83% (inactive) |  |
| C[C@]12CC[C@H]3[C@@H](CCC4=CC(=O)CC[C@@]43C)[C@@H]1CC[C@@H]2C(=O)CO |  | inactive |
| CC(=O)c1cc(C)oc1C | 6.13% (inactive) |  |
| C1=COCCC1 | 2.26% (inactive) |  |
| NCCO |  | inactive and 36.3 µM (active) |
| C[n+]1ccn(CCO)c1 |  | inactive |
| CCC(=O)OC(C)(C)C1CC=C(C)CC1 (stereo not given) | -11% (inactive) |  |
| CCCCCC(=O)O[C@]1(C(C)=O)CC[C@H]2[C@@H]3CCC4=CC(=O)CC[C@]4(C)[C@H]3CC[C@@]21C |  | 20.3 µM (active) and inactive |
| CC(S)C(=O)NCC(=O)O (stereo not given) | 0.573% [at 30.3 µM] (inactive) |  |
| CCCCCCCC(OC)OC | 7.82% [at 30.3 µM] (inactive) |  |
| CCOCOCC | 4.94% (inactive) |  |
